HT1080 IDH1KD tx – toxicity to HT-1080 IDH1 knockdown cells (counter line); HT-1080 IDH1 knockdown viability, ATP luminescence, 48 h; Potency, µM (doses to about 46.1 µM), for the others: at the highest dose activity, negative = toxicity, hits mostly cytotoxic; 360,000 tested, 2% active;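 also: 0% = DMSO wells and -100% = cell-free medium wells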
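Knockdown cells (IDH1KD HT-1080) received compounds 2 h after plating at 750 cells/well and were kept 48 h at 37 °C in 5% FBS RPMI. A CellTiter-Glo luminescence read gave % activity for curve fitting.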
HepG2 viability – kills HepG2 cells in TGF-b inhibitor counter-screen; Potency, µM (doses to about 46.1 µM), inactives show top-dose activity change, negative = cytotoxicity, usual class: cytotoxic; 410,000 tested, 0.76% active; HepG2 CAGA-GFP viability, ATP luminescence, 18 h
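HepG2 CAGA-GFP cells (1000/well, DMEM with 1% FBS) received compound, then TGF-beta at 500 pg/mL final, and were incubated 18 hours at 37 degrees C. Viability was read by CellTiter-Glo luminescence. Media-only wells were set as complete cell-killing and DMSO as no toxicity.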
HT1080NT lethal – kills 2HG-producing HT-1080-NT fibrosarcoma cells | HT-1080-NT fibrosarcoma viability, CellTiter-Glo ATP luminescence, 48 h | Potency, µM (top dose mostly 46.1 µM), inactives show top-dose activity, negative = less viability, usual class: cytotoxic | 360,000 tested, 1.6% active;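 also: NT is the 2HG producing partner of a matched IDH1 knockdown line; 0% = DMSO-treated cells and -100% = media-only wells without cells; nearly all actives have a fitted effect of over 55% in size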
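Luminescent CellTiter-Glo readout after 48 hours of compound exposure at 37 degrees C defined viability of HT-1080-NT cells. Activity was normalized to DMSO wells and cell-free media wells; concentration-response curves were fitted and assigned curve classes.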
DT40 TDP1 CPT – growth inhibition of DT40 Tdp1-/-;hTDP1 cells with camptothecin (screen for TDP1 inhibitors). chicken DT40 Tdp1-/-;hTDP1 cells + 20 nM CPT, ATP luminescence, 48 h. AID 686979. Potency, µM (highest dose often 46.2 µM), inactives show top-dose activity change, negative = growth inhibition, usual class: inhibitors. 420,000 tested, 12% active; also: % is scaled to controls: 0 for no effect and ±100 for the full control effect; nearly all actives have a fitted effect of over 55% in size
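Chicken DT40 Tdp1-/- cells complemented with human TDP1, 400 cells/well, exposed to compounds plus 20 nM camptothecin for at least 48 h at 37 C; viability read as ATP content by CellTiter-Glo luminescence.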
TGFb SMAD3 inh – inhibitors of TGF-b signaling | 410,000 tested, 1.2% active | AID 588855 | HepG2 CAGA-GFP TGF-b/SMAD3 reporter, GFP fluorescence, 18 h; TGF-beta stimulated, 500 pg/mL final | Potency, µM (doses to about 46.1 µM), inactives show top-dose activity, negative = inhibition, usual class: inhibitors; also: % is scaled to controls: 0 for no effect and ±100 for the full control effect; nearly all actives have a fitted effect of over 65% in size
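Read-out: total well GFP (ex488/em500-530) summed from mean per-cell fluorescence. Cells: HEPG2 CAGA-GFP, 1% FBS DMEM, 18 h at 37 degrees C with 500 pg/mL final TGF-beta. Unstimulated wells served as the full-inhibition control; stimulated DMSO wells = 0%.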
DT40 TDP1 no CPT – qHTS for Inhibitors of human tyrosyl-DNA phosphodiesterase 1 (TDP1): qHTS in cells in absence of CPT. DT40 Tdp1-/- hTDP1 cells, no CPT, ATP luminescence, 48 h. Potency, µM (titrated, usually from 46.2 µM), without a hit: top-dose activity change, negative = growth inhibition, actives largely listed as inhibitors. 420,000 tested, 15% active. AID 686978, 2013; also: % is scaled to controls: 0 for no effect and ±100 for the full control effect; nearly all actives have a fitted effect of over 55% in size
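Growth kinetics read by CellTiter-Glo luminescence after ≥48 hr at 37 °C. Cells: DT40 Tdp1-/- stably carrying human TDP1, 400 per well, compound exposure in the absence of CPT (DMSO vehicle).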
Numbers without * were called inactive; ? = inconclusive; · = no result shown; [ ] = another dose, or the depositor's remark. Hits are enriched below; roughly 17% of the tested compounds scored in any of these assays. Calls follow the shape of the dose curve; as a rule, active = well fitted curve in the direction sought with a large enough effect; inconclusive = small, poorly fitted or top-dose-only effect, or another doubt; inactive = no such curve, though single readings can be large; an effect the other way counts as inactive or inconclusive. Potency is read from the fitted curve at half-maximal effect.

SMILES	HT1080 IDH1KD tx	HepG2 viability	HT1080NT lethal	DT40 TDP1 CPT	TGFb SMAD3 inh	DT40 TDP1 no CPT
CN(C)S(=O)(=O)N1CCCC(C(=O)c2ccc(-c3ccccc3)cc2)C1 (configuration not stated)	-1%	-1%	-1%	?	2%	23µM*
O=C(NCCc1ccccn1)c1cc(-c2ccccc2Cl)nc2ccccc12	-8%	-13%	1%	-30%	-21%	18µM*
COc1ccc(CNc2ccnc(-c3ccccc3CN(C)C)n2)c(OC)c1	·	·	·	?	·	15µM*
COc1ccc(N2CC(NC(=O)c3ccc4c(c3)OCO4)CC2=O)cc1OC (configuration not stated)	·	-3%	·	-2%	?	5%
COc1ccccc1C(=O)Nc1nnc(-c2ccc3c(c2)CCCC3)o1	-16%	-56%	-17%	?	?	23µM*
CCc1sc(Nc2ccc(C)cc2Br)nc1-c1cc2cccc(OC)c2oc1=O	·	-2%	·	?	1%	?
CC1Cc2nc(SCC(=O)N3CCN(c4ccccc4)CC3)n(C)c(=O)c2S1 (configuration not stated)	-5%	-45%	2%	?	-10%	13µM*
Cc1ccc([C@@H]2CC(=O)[C@@H]3CN(S(=O)(=O)c4ccc(C)cc4)[C@H](c4cccc(Cl)c4)C[C@@H]3N2S(=O)(=O)c2ccc(Cl)cc2)cc1	8%	-3%	1%	5%	15%	-25%
CCOC(=O)CNS(=O)(=O)c1ccc(C)cc1	13%	13%	11%	-17%	-2%	-1%
Cc1ccc(C)c(NC(=S)c2ccccn2)c1	-14%	-38%	-1%	18µM*	-6%	18µM*
CCCc1cc(=O)[nH]c(SCC(=O)N2N=C(c3ccc(Cl)cc3)CC2c2ccco2)n1 (configuration not stated)	-5%	-6%	2%	?	?	?
CC(=O)Nc1ccc(NC(=O)c2cc(-c3cc(C)cc(C)c3O)n[nH]2)cc1	-11%	-6%	-7%	12µM*	-17%	16µM*
Cc1ccc(C(=O)N2CCCN(c3nc4cc5c(cc4cc3C#N)OCO5)CC2)cc1	21µM*	-3%	?	?	-21%	15µM*
CCCn1c(NCc2ccccc2NS(=O)(=O)c2ccc(C)cc2)nc2ccccc21	?	-10%	?	?	0%	16µM*
O=C(Nc1ccc(Cl)c(Cl)c1)c1cccc(S(=O)(=O)NCc2cccnc2)c1	23µM*	-23%	7.3µM*	5.8µM*	?	12µM*
OC[C@@H]1CN(Cc2ccc(-c3ccccc3)cc2)C[C@H](n2cnc3c(NCc4ccco4)ncnc32)O1	18µM*	-27%	21µM*	9.2µM*	?	9.2µM*
CC1CCN(C(=O)c2nc[nH]c2C(=O)N2CCC(C)CC2)CC1	4%	-10%	14%	2%	-27%	17%
COc1ccc(C2/C=C\CN(C(=O)c3ccc(C)cc3)C(C)C(=O)N2Cc2ccc(F)cc2)cc1 (configuration not stated)	·	1%	·	·	?	·
Cc1cc(C)n(CC(=O)NC2CCCc3c2cnn3-c2ccc(C)c(C)c2)n1 (configuration not stated)	-7%	-9%	-15%	?	-18%	-23%
Cc1cccc(CSc2nc3c(c(=O)[nH]2)CCC3)c1	7%	2%	2%	?	?	?
CCOCCn1c(CN2CCN(c3ccc(F)cc3)CC2)nc2c1c(=O)n(C)c(=O)n2C	-14%	-19%	-3%	13µM*	-3%	18µM*
COc1ccc(NC(=O)c2oc3ccccc3c2NC(=O)C23CC4CC(CC(C4)C2)C3)c(OC)c1	·	-12%	·	-23%	3%	23µM*
CCC(=O)Nc1cccc(OCc2cc(=O)n3cc(C)ccc3n2)c1	·	-2%	·	?	6%	?
O=C(NC1CCCC1)c1cccc(S(=O)(=O)N2CCCCC2)c1	-4%[9.24 µM]	3%	-4%	-8%	-2%	-24%
CCCN1C(=O)c2ccccc2NC1c1ccc(OC)c(COc2cccc(OC)c2)c1 (configuration not stated)	·	-18%	·	?	5%	16µM*
SMILES	HT1080 IDH1KD tx	HepG2 viability	HT1080NT lethal	DT40 TDP1 CPT	TGFb SMAD3 inh	DT40 TDP1 no CPT
COc1ccccc1C(=O)NC(CCSC)C(=O)NC1CCCCCC1 (configuration not stated)	5%	-2%	0%	-21%	-10%	?
COc1ccc(N2CCC(CNC(=S)Nc3ccc(C)cc3C)C2)cc1 (configuration not stated)	-2%	-40%	-17%	?	?	18µM*
O=C(OCC(=O)N(CCc1ccccc1)Cc1ccccc1)c1cccc(S(=O)(=O)N2CCOCC2)c1	-1%	-1%	-8%	?	2%	7.3µM*
Cc1ncoc1C(=O)N1CCCC(C(=O)c2ccc(-c3ccccc3)cc2)C1 (configuration not stated)	-17%	-17%	-1%	18µM*	-11%	23µM*
O=C(Nc1ccn(CCCN(CCCn2ccc(NC(=O)OCc3ccccc3)nc2=O)CCc2cc3ccccc3[nH]2)c(=O)n1)OCc1ccccc1	18µM*	-17%	?	?	-16%	?
Cc1nc(NCCc2ccc(S(N)(=O)=O)cc2)c2c(C)c(C)sc2n1	-25%	-29%	-13%	16µM*	-19%	15µM*
N#Cc1ccc2[nH]c(CO)c(-c3ccccc3)c2c1	-6%	-23%	-5%	?	?	?
O=C(NCCCc1ccccc1)c1nn(-c2ccccc2F)nc1CO	·	-10%	·	?	0%	21µM*
CC1(C)S[C@@H]2[C@H](NC(=O)C(N)c3ccccc3)C(=O)N2[C@H]1C(=O)OC1OC(=O)c2ccccc21 (some centres not stated)	·	·	·	?	·	-25%[21.1 µM]
CC(C)c1cc2c(c(O)c1O)[C@@]13CCCC(C)(C)C1CC2OC3=O (some centres not stated)	?	-28%	-29%	5.2µM*	13µM*	8.2µM*
CCCCNC(=O)C(NC(=O)c1ccccc1)C(=O)c1ccccc1 (configuration not stated)	7%	·	9%	-2%	·	-11%
COCc1c(C(=O)N2CCCCC2c2cccnc2)cnn1-c1ncc2c(n1)-c1ccccc1CCC2 (configuration not stated)	·	·	·	-12%[9.04 µM]	·	?
COc1ccc(NC(=O)c2c(C)oc3ccc(O)c(CN4CCCC(C)C4)c23)cc1Cl (configuration not stated)	·	11µM*	·	23µM*	·	16µM*
CCC(C)NC(=O)Cn1cccc1C(=O)c1ccccc1 (configuration not stated)	6%	-32%	9%	-4%	10%	-18%
Cc1c(C(=O)N(C)Cc2ccc(F)cc2)sc(=O)n1Cc1ccc(Cl)c(Cl)c1	?	-25%	-24%	?	?	23µM*
